USP30 block – inhibitors of human USP30 deubiquitinase. hit rate 5.3% among 47,000. purified USP30, Ub-rhodamine cleavage fluorescence. inhibition, % at 25 µM
Target sequence (Q70CQ3 whole entry, looked up): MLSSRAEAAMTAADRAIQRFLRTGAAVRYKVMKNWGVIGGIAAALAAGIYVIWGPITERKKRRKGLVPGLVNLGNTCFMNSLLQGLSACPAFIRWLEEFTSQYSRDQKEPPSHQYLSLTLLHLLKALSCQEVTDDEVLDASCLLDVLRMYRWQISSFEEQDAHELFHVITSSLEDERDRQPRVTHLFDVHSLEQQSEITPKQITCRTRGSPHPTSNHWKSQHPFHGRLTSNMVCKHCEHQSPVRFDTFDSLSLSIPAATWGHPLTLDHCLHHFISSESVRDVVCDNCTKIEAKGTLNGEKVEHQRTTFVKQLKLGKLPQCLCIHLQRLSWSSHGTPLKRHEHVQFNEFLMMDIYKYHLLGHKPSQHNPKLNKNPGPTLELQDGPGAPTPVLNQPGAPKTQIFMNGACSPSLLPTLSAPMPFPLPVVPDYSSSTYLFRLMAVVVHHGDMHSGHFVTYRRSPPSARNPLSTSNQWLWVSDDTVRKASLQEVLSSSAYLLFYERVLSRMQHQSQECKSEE
USP28 block – inhibitors of human USP28 deubiquitinase | hit rate 3% among 47,000 | purified USP28, Ub-rhodamine cleavage fluorescence, 30 min | inhibition, % at 25 µM
Starred values were filed as active, the others as inactive. Shown are actives, neighbours in structure and some others; about 7% of the full set was active somewhere. Cut-off read from the data, not from the text of the source: active = inhibition above about 30%; inactive = the rest.

O=C(NC1CCCCCC1)c1cn2ccncc2n1 was read as USP30 block -9 and USP28 block -4.
For COc1ccc(Cn2c3c(c(=O)[nH]c2=O)CN(CCc2ccccc2)CN3)cc1 the results were USP30 block -5 and USP28 block -1.
Screening O=C(c1ccc(Cl)cc1)N1CCCn2c1nc1ccccc12 returned USP30 block -27 and USP28 block -9.
Screening CCc1cc(=O)n(CC(=O)Nc2ccc3c(c2)OCCO3)c2c1c(C)nn2-c1ccc(C)cc1 returned USP30 block 32* and USP28 block 17.
`Cc1nc(NCCc2ccc(S(N)(=O)=O)cc2)c2oc3ccccc3c2n1` gave USP30 block 36* and USP28 block 20.
For COc1cccc(CN2C(=O)c3ccccc3S2(=O)=O)c1 the results were USP30 block -4 and USP28 block 13.
Screening CCc1cnc(N2CCC3(CC2)CCN(c2cncnc2)C3=O)nc1 returned USP30 block 20 and USP28 block 11.
For Cc1cccc(NC(=O)Nc2ccc(C)c(C)c2)c1 the results were USP30 block 31* and USP28 block 19.
For O=C(CSc1nncc2ccccc12)Nc1ccc(F)cc1F the results were USP30 block -1 and USP28 block 5.
`Cc1cc(C)n(-c2nc3cc(C(=O)c4ccccc4)ccc3nc2Cl)n1` gave USP30 block -82 and USP28 block -9.
`O=C(c1ccc(S(=O)(=O)N2CCCCC2)cc1)c1nnc(-c2ccc(Cl)cc2)o1` gave USP30 block 30* and USP28 block 11.
For CS(=O)(=O)c1cnc2ncnn2c1C1CCCN(C(=O)Cc2cccc(F)c2)C1 (stereo not given) the results were USP30 block -5 and USP28 block -3.
`COc1ccc(COc2ncnc3cc(Cl)ccc23)cc1` gave USP30 block 14 and USP28 block 48*.
For CCOc1nc2cccnc2n(CC(=O)Nc2ccccc2CC)c1=O the results were USP30 block -175 and USP28 block -33.
Screening CCCN1CCN(S(=O)(=O)c2ccc3c(c2)NC(=O)CC(C)S3)CC1 (stereo not given) returned USP30 block -91 and USP28 block -31.
`Clc1ccc(OCc2nc(-c3ccn4cnnc4c3)no2)cc1` gave USP30 block -99 and USP28 block 45*.
For COc1cccc(CN2C[C@@]34CN(C(=O)c5cc(C)on5)C[C@@H](C[C@@H]3S2(=O)=O)O4)c1 the results were USP30 block 8 and USP28 block 16.
For Cc1cc2sc(NC(=O)C34CC5CC(CC(C5)C3)C4)nc2cc1Cl the results were USP30 block 12 and USP28 block -1.
`CCOc1ccc(CC(=O)Nc2cc(N3CCCS3(=O)=O)ccc2C)cc1` gave USP30 block 43* and USP28 block 14.
For COc1ccc(C)cc1NS(=O)(=O)c1ccc(NC(=O)CN(c2c(C)cccc2C)S(C)(=O)=O)cc1 the results were USP30 block -17 and USP28 block -11.
O=C(Nc1ccc2c(c1)OCCO2)C1CCN(C(=O)c2cc(-c3cccnc3)n[nH]2)CC1 was read as USP30 block 6 and USP28 block 53*.
`O=C(c1ccccc1)c1cccc2c1NCC2` gave USP30 block 20 and USP28 block 43*.
Screening Fc1cccc(-n2cc(-c3noc(-c4ccc[nH]4)n3)nn2)c1 returned USP30 block 77* and USP28 block 46*.
COc1ccc(CN2CCN(Cc3c[nH]c4ccccc34)CC2)c(OC)c1OC was read as USP30 block -14 and USP28 block -3.
Screening CC(=O)NCCc1ccc(O)cc1 returned USP30 block 4 and USP28 block -3.
COc1ccc(C(=O)N[C@@H]2C[C@H]3Oc4ccccc4N[C@H]3[C@@H]2O)cc1 was read as USP30 block -19 and USP28 block -8.
`O=C1c2c(O)cc(O)cc2OC(c2ccc(O)c(O)c2)C1O` (stereo not given) gave USP30 block 60* and USP28 block 56*.
`Cc1oc(C2CCC2)nc1C(=O)NCCc1nc2ccccc2n1C` gave USP30 block 13 and USP28 block 10.
Screening CCOc1ccccc1NC(=O)C1(c2ccccc2)CC1 returned USP30 block 18 and USP28 block 6.
`COc1cc2c(cc1OC)-c1c(c(C(=O)O)nn1-c1ccc(F)cc1)C2` gave USP30 block 10 and USP28 block 3.
`CC(CCc1ccccc1)NC(=O)Cn1cccc1C(=O)c1ccccc1` (stereo not given) gave USP30 block 15 and USP28 block 38*.
`Cc1ccc2cc3c(nc2c1)N(S(=O)(=O)c1ccc(F)cc1)CC3` gave USP30 block -17 and USP28 block -15.
Screening COc1ccc(-n2nc(C)c3c2NC(=O)CC3C(=O)c2ccc(Cl)s2)cc1 (stereo not given) returned USP30 block -17 and USP28 block -17.
COc1cc(OC)cc(C(=O)Nc2cnc(-c3ccccc3)nc2)c1 was read as USP30 block 17 and USP28 block 14.
For CN(c1ccc(Oc2ccc(C(F)(F)F)cn2)cc1)S(=O)(=O)c1ccccc1 the results were USP30 block -4 and USP28 block 17.
Screening CN1CCN(c2ncccn2)CC1c1nnc2ccc(C(=O)NC3CC3)cn12 (stereo not given) returned USP30 block 11 and USP28 block -14.
Screening COc1ccc(C)cc1-n1c(SCC(=O)NCC(F)(F)F)nc2sc(C)c(C)c2c1=O returned USP30 block -29 and USP28 block 4.
`CC1(C2CC2)NC(=O)N(CCOc2ccccc2F)C1=O` (stereo not given) gave USP30 block 2 and USP28 block -4.
Screening c1ccc(CCNc2nc3ccccc3s2)cc1 returned USP30 block -9 and USP28 block 35*.
`O=C(NCCc1c[nH]c2ccccc12)c1cc2c(s1)CS(=O)(=O)C2` gave USP30 block -33 and USP28 block 16.
COc1ccc(C2NC(=O)NC(C)=C2C(=O)c2ccccc2)cc1OCc1ccccc1 (stereo not given) was read as USP30 block -393 and USP28 block -96.
Screening Cc1ccc(-n2nc(C)c3nc(CCC(=O)NC4CC4)c(=O)n(C)c32)cc1 returned USP30 block 11 and USP28 block 9.
`CCN1CC2(CCN(C(=O)c3cccn3C)CC2)COc2ccccc2S1(=O)=O` gave USP30 block 0 and USP28 block 1.
Screening CC(=O)N1c2ccccc2NC2=C(C(=O)CC(c3ccc(C)cc3)C2)C1c1ccc(OC(C)C)cc1 (stereo not given) returned USP30 block 9 and USP28 block -11.
COc1ccc(NS(=O)(=O)c2cc(NC(=O)CCc3nc4ccccc4s3)ccc2C)cc1 was read as USP30 block 35* and USP28 block -2.
Nc1ncc(-c2ccc(Cl)cc2)c(C2CCCN2)n1 (stereo not given) was read as USP30 block -45 and USP28 block -6.
COc1cc(S(=O)(=O)N2CCC(c3nc4c(nnn4Cc4cccc(F)c4)c(=O)[nH]3)CC2)ccc1-n1cnnn1 was read as USP30 block -35 and USP28 block 8.
